Structures can show the parent of a compound that is named as a salt. ± gives the standard deviation of the averaged measurements.
Tests used:
Experiment in all cases: growth (OD600 after 10 h); higher = more growth (less inhibition)
[1] = tested on: E. coli TESEC Alr+ wild-type control; conditions: compound 0.1 mM; raw OD600 reference: median of DMSO wells 0.241, cell-free background 0.041
Protocol: (§1)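 TESEC Mtb Alr E. coli, or the Alr+ wild-type control, in 384-well plates with Prestwick library compounds at 0.1 mM and 1% DMSO, across arabinose induction levels of 1E3 to 1E7 nM. Growth is read as OD600 after 10 h at 37 °C in triplicate biological replicates.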

[2] = tested on: E. coli TESEC Mtb Alr; conditions: compound 0.1 mM
Protocol: as §1

[3] = tested on: E. coli TESEC Mtb Asd; conditions: compound 0.1 mM
Protocol: (§2)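 TESEC E. coli strains in which the native enzyme is deleted and replaced by arabinose-inducible Mtb Asd, DapB, CysH or TrpD, each grown in its selective medium. Strains were screened against the Prestwick library at 0.1 mM and 1% DMSO in 384-well format at low and high arabinose induction. Growth is read as OD600 after 10 h in triplicate.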

[4] = tested on: E. coli TESEC Mtb DapB; conditions: compound 0.1 mM
Protocol: as §2

[5] = tested on: E. coli TESEC Alr+ wild-type control; conditions: compound 0.1 mM; raw OD600 reference: median of DMSO wells 0.49, cell-free background 0.052
Protocol: (§3)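 TESEC Mtb Alr E. coli (ΔaraC ΔtolC ΔentC Δalr ΔdadX, arabinose-inducible Mtb Alr) or the Alr+ wild-type control strain, grown in defined M9-fructose medium without D-alanine in 96-well plates with Prestwick library compounds at 0.1 mM and 1% DMSO. Low Alr induction is 0.1 µM arabinose and high induction is 10 mM arabinose.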

[6] = tested on: E. coli TESEC Mtb Alr; conditions: compound 0.1 mM; remark: listed apart in the source
Protocol: as §3

[7] = arabinose 1000 nM, raw OD600 reference: median of DMSO wells 0.294, cell-free background 0.041
[8] = arabinose 10000 nM, raw OD600 reference: median of DMSO wells 0.264, cell-free background 0.041
[9] = arabinose 100000 nM, raw OD600 reference: median of DMSO wells 0.201, cell-free background 0.041
[10] = arabinose 1000000 nM, raw OD600 reference: median of DMSO wells 0.193, cell-free background 0.041
[11] = arabinose 10000000 nM, raw OD600 reference: median of DMSO wells 0.146, cell-free background 0.041
[12] = arabinose induction (level): High, raw OD600 reference: median of DMSO wells 0.331, cell-free background 0.041
[13] = arabinose induction (level): Low, raw OD600 reference: median of DMSO wells 0.417, cell-free background 0.041
[14] = arabinose induction (level): High, raw OD600 reference: median of DMSO wells […], cell-free background 0.041
[15] = arabinose induction (level): Low, raw OD600 reference: median of DMSO wells 0.227, cell-free background 0.041
[16] = arabinose 100 nM, raw OD600 reference: median of DMSO wells 0.413, cell-free background 0.052
[17] = arabinose 10000000 nM, raw OD600 reference: median of DMSO wells […], cell-free background 0.052

SMILES | growth [1] | growth [2, 7] | growth [2, 8] | growth [2, 9] | growth [2, 10] | growth [2, 11] | growth [3, 12] | growth [3, 13] | growth [4, 14] | growth [4, 15] | growth [5] | growth [6, 16] | growth [6, 17]
CN(C(=O)CN(CCO)CC(=O)N(C)C(C)(C)Cc1ccccc1)C(C)(C)Cc1ccccc1 [Oxethazaine] | 0.0424 ± 0.0038 | 0.0404 ± 0.001 | 0.03963 ± 0.00015 | 0.0411 ± 0.00087 | 0.03937 ± 0.00015 | 0.0411 ± 0.0013 | 0.179 ± 0.014 | 0.25 ± 0.037 | 0.187 ± 0.031 | 0.202 ± 0.05 | 0.0484 ± 0.00076 | 0.165 ± 0.2 | 0.0514 ± 0.00058
C[N+](C)(C)CCCCCC[N+](C)(C)C [Hexamethonium dibromide dihydrate] | 0.247 ± 0.0066 | 0.27 ± 0.018 | 0.245 ± 0.0047 | 0.191 ± 0.022 | 0.1745 ± 0.00064 | 0.138 ± 0.0063 | 0.344 ± 0.048 | 0.454 ± 0.015 | 0.205 ± 0.014 | 0.233 ± 0.042 | 0.536 ± 0.007 | 0.425 ± 0.0087 | 0.384 ± 0.015
COc1cc(Cc2cnc(N)nc2N)cc(OC)c1OC [Trimethoprim] | 0.0601 ± 0.0005 | 0.04863 ± 0.00047 | 0.0442 ± 0.00076 | 0.04953 ± 0.00035 | 0.04553 ± 0.0004 | 0.0534 ± 0.00081 | 0.0958 ± 0.044 | 0.0867 ± 0.014 | 0.0742 ± 0.0018 | 0.0572 ± 0.0041 | 0.0896 ± 0.0014 | 0.0922 ± 0.026 | 0.0701 ± 0.0035
CC(Cc1cccc(C(F)(F)F)c1)NCCOC(=O)c1ccccc1 (stereo not drawn) [Benfluorex] | 0.174 ± 0.0053 | 0.15 ± 0.094 | 0.163 ± 0.0039 | 0.209 ± 0.0022 | 0.0479 ± 0.0001 | 0.0634 ± 0.0014 | 0.163 ± 0.014 | 0.153 ± 0.0072 | 0.149 ± 0.0064 | 0.1621 ± 0.00032 | 0.405 ± 0.013 | 0.411 ± 0.01 | 0.0607 ± 0.0052
CN1CCCCC1CCN1c2ccccc2Sc2ccc([S+](C)[O-])cc21 (stereo not drawn) [Mesoridazine besylate] | 0.169 ± 0.0023 | 0.24 ± 0.012 | 0.266 ± 0.0092 | 0.225 ± 0.032 | 0.131 ± 0.0058 | 0.149 ± 0.005 | 0.204 ± 0.023 | 0.339 ± 0.091 | 0.191 ± 0.007 | 0.202 ± 0.027 | 0.568 ± 0.023 | 0.403 ± 0.0065 | 0.3 ± 0.02
CCCc1nn(C)c2c(=O)[nH]c(-c3cc(S(=O)(=O)N4CCN(C)CC4)ccc3OCC)nc12 [Sildenafil] | 0.201 ± 0.016 | 0.235 ± 0.01 | 0.275 ± 0.014 | 0.186 ± 0.016 | 0.1606 ± 0.00076 | 0.1693 ± 0.0008 | 0.233 ± 0.013 | 0.399 ± 0.035 | 0.199 ± 0.01 | 0.27 ± 0.045 | 0.456 ± 0.045 | 0.406 ± 0.0068 | 0.2931 ± 0.0018
CO/N=C(\C(=O)N[C@@H]1C(=O)N2C(C(=O)O)=C(COC(C)=O)CS[C@H]12)c1csc(N)n1 [Cefotaxime sodium salt] | 0.0395 ± 0.00046 | 0.0388 ± 0.0013 | 0.0398 ± 0.00026 | 0.0388 ± 0.0013 | 0.04017 ± 0.00038 | 0.04007 ± 0.0004 | 0.0625 ± 0.0074 | 0.0606 ± 0.002 | 0.0632 ± 0.014 | 0.0489 ± 0.0033 | 0.0462 ± 0.0019 | 0.0466 ± 0.0015 | 0.0529 ± 0.0023
CC[C@]12CCCN3CCc4c(n(c5ccccc45)C(=O)C1)[C@@H]32 [Eburnamonine (-)] | 0.182 ± 0.0061 | 0.238 ± 0.0081 | 0.257 ± 0.0031 | 0.144 ± 0.0086 | 0.124 ± 0.004 | 0.135 ± 0.0057 | 0.119 ± 0.0043 | 0.27 ± 0.095 | 0.176 ± 0.0063 | 0.176 ± 0.012 | 0.544 ± 0.059 | 0.393 ± 0.012 | 0.277 ± 0.015
NS(=O)(=O)c1cc(C2(O)NC(=O)c3ccccc32)ccc1Cl (stereo not drawn) [Chlorthalidone] | 0.223 ± 0.0025 | 0.285 ± 0.012 | 0.255 ± 0.0039 | 0.193 ± 0.0099 | 0.168 ± 0.003 | 0.144 ± 0.0027 | 0.393 ± 0.037 | 0.462 ± 0.078 | 0.205 ± 0.016 | 0.208 ± 0.017 | 0.545 ± 0.05 | 0.415 ± 0.01 | 0.3322 ± 0.002
NNCCc1ccccc1 [Phenelzine sulfate] | 0.221 ± 0.0075 | 0.285 ± 0.015 | 0.261 ± 0.0056 | 0.187 ± 0.0033 | 0.0977 ± 0.0084 | 0.135 ± 0.0098 | 0.389 ± 0.044 | 0.4 ± 0.024 | 0.191 ± 0.012 | 0.249 ± 0.056 | 0.399 ± 0.017 | 0.0532 ± 0.007 | 0.0708 ± 0.0023
O=C(N[C@H](CO)[C@H](O)c1ccc([N+](=O)[O-])cc1)C(Cl)Cl [Chloramphenicol] | 0.0406 ± 0.00026 | 0.03953 ± 0.00031 | 0.0391 ± 0.00017 | 0.0408 ± 0.00053 | 0.03907 ± 0.00015 | 0.0407 ± 0.00064 | 0.0519 ± 0.00067 | 0.0522 ± 0.0019 | 0.0496 ± 0.00061 | 0.0578 ± 0.015 | 0.05047 ± 0.0005 | 0.0561 ± 0.0036 | 0.0533 ± 0.003
C=CCOC(Cn1ccnc1)c1ccc(Cl)cc1Cl (stereo not drawn) [Enilconazole] | 0.0491 ± 0.0028 | 0.0495 ± 0.0068 | 0.0424 ± 0.00087 | 0.0459 ± 0.0018 | 0.043 ± 0.0011 | 0.0488 ± 0.0025 | 0.0691 ± 0.01 | 0.0619 ± 0.0052 | 0.0767 ± 0.0029 | 0.0764 ± 0.0069 | 0.11 ± 0.01 | 0.193 ± 0.0082 | 0.0627 ± 0.0022
COc1cc(NS(=O)(=O)c2ccc(N)cc2)nc(OC)n1 [Sulfadimethoxine] | 0.2298 ± 0.0014 | 0.264 ± 0.011 | 0.177 ± 0.01 | 0.2126 ± 0.0014 | 0.106 ± 0.0049 | 0.139 ± 0.0065 | 0.266 ± 0.0084 | 0.403 ± 0.025 | 0.192 ± 0.0042 | 0.213 ± 0.015 | 0.46 ± 0.053 | 0.425 ± 0.0055 | 0.332 ± 0.031
CC(C)NC[C@H](O)COc1cccc2ccccc12 [(S)-propranolol hydrochloride] | 0.202 ± 0.0096 | 0.263 ± 0.011 | 0.295 ± 0.0058 | 0.18 ± 0.016 | 0.191 ± 0.014 | 0.149 ± 0.0089 | 0.279 ± 0.071 | 0.308 ± 0.043 | 0.173 ± 0.025 | 0.231 ± 0.051 | 0.497 ± 0.031 | 0.424 ± 0.0079 | 0.332 ± 0.016
CN1CCCC(CC2c3ccccc3Sc3ccccc32)C1 (stereo not drawn) [Metixene hydrochloride] | 0.0422 ± 0.00059 | 0.0424 ± 0.0015 | 0.0424 ± 0.00036 | 0.04217 ± 0.00038 | 0.04163 ± 0.00021 | 0.044 ± 0.0005 | 0.0629 ± 0.015 | 0.053 ± 0.0011 | 0.135 ± 0.07 | 0.0594 ± 0.0035 | 0.0609 ± 0.015 | 0.401 ± 0.0069 | 0.055 ± 0.0024
Cc1c(C)c2c(c(C)c1O)CCC(C)(C(=O)O)O2 (stereo not drawn) [Trolox] | 0.247 ± 0.0084 | 0.295 ± 0.0077 | 0.255 ± 0.0029 | 0.209 ± 0.031 | 0.1784 ± 0.0016 | 0.143 ± 0.0045 | 0.272 ± 0.097 | 0.32 ± 0.15 | 0.242 ± 0.0084 | 0.222 ± 0.021 | 0.579 ± 0.053 | 0.405 ± 0.0096 | 0.316 ± 0.024

Reference: the supplement of paper PMC9262897, “Low-cost anti-mycobacterial drug discovery using engineered E. coli” (Nature Communications, 2022)
